In all, about 310,000 compounds went through this assay and about 2,200 (0.71%) showed an effect of 50% or more. The effect is printed as a negative number. What follows is part of a selection rich in strong results, with near analogues and random picks from the rest.
What follows are compounds tested against human ether-à-go-go-related gene (hERG) potassium channel (human, UniProt Q12809) (assay: primary screen, population patch clamp on CHO cells stably expressing hERG; higher = less effect of the substance).
Chain of human ether-à-go-go-related gene (hERG) potassium channel (Q12809 whole entry, looked up): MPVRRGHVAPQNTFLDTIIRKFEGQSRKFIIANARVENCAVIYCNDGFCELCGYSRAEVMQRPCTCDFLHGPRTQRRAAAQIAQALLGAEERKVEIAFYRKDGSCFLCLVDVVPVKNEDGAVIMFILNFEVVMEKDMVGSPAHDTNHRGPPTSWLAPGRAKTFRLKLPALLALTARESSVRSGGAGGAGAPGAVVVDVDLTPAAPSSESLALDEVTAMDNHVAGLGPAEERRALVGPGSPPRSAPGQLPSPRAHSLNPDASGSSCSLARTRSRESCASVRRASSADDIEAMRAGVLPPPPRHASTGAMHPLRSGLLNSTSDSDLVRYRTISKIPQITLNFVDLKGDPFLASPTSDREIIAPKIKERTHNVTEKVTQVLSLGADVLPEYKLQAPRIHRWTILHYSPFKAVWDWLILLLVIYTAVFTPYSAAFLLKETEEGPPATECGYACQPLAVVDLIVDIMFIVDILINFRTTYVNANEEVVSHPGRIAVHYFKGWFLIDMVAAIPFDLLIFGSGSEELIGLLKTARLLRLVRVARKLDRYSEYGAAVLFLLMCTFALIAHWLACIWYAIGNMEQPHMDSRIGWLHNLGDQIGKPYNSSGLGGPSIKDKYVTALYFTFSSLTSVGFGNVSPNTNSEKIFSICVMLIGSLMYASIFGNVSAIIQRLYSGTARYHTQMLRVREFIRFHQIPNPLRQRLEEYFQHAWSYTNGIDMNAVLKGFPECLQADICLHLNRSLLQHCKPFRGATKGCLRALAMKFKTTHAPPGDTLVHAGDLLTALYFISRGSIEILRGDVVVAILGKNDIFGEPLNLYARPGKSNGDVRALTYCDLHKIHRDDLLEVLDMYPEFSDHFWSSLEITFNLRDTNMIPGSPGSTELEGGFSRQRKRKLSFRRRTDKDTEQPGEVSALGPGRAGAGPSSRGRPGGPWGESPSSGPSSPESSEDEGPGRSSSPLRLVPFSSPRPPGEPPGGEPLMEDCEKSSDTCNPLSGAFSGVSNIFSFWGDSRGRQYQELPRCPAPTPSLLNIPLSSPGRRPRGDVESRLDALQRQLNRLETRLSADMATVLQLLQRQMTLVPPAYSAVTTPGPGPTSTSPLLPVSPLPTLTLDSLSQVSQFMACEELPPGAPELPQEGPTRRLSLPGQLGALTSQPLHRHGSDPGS

Row | Compound | hERG current change (%, negative = inhibition) at 1uM [%]
1 | CCOC(=O)N1CCN(C(=O)/C(=C/c2cccs2)NC(=O)c2cccs2)CC1 | -6.55
2 | CC1(C)OC(=O)C(=CNc2ccccc2)C(=O)O1 | 2.21
3 | COc1ccc(CNC(=O)CCC(=O)N2CC(C)Oc3ccccc32)cc1 (stereo not drawn) | -0.874
4 | CCCn1ncc(CN2CCC(n3nccc3NC(=O)c3ccccc3OC)CC2)c1C | -73.2
5 | CCCCCN(C(=O)CCC(=O)OCc1ccccc1C)c1c(N)n(CCCC)c(=O)[nH]c1=O | 7.65
6 | Cc1[nH]n(-c2ccc([N+](=O)[O-])cc2)c(=O)c1C=NCCN1CCN(C(=O)c2ccccc2)CC1 | -77
7 | C=CCc1ccc(OCC(O)CN2CCC(Cc3ccccc3)CC2)c(OC)c1.Cl (stereo not drawn) | -75
8 | CCn1cc(C(=O)NCCCN2CC(C)CC(C)C2)c(=O)c2cc(S(=O)(=O)N(C)C3CCCCC3)ccc21 (stereo not drawn) | -91.4
9 | Cc1ccc(C(=O)N/C(=C/c2ccc(-c3cccc([N+](=O)[O-])c3)o2)C(=O)NC(C)C)cc1 | 10.1
10 | Br.COC(=O)c1ccc(OCCN2C3=NCCN3c3ccccc32)cc1 | -56.5
11 | COc1cccc(OC)c1OCCCCN1CCCCC1.O=C(O)C(=O)O | 9.21
12 | CC1(c2cnc(Nc3ccccc3)s2)CCC(=O)O1 (stereo not drawn) | 11.7
13 | O=C(NCc1ccccc1)C(c1ccco1)N(C(=O)c1csnn1)C1CC1 (stereo not drawn) | 11.6
14 | COc1ccccc1NC(=O)CN1CCN(CC(=O)Nc2ccc(OC)c(OC)c2)CC1 | 12
15 | O=c1c2ccccc2nc2n1CC/C2=C\N1CCN(c2ccc([N+](=O)[O-])cc2)CC1 | -62.1
16 | Cc1ccc(OCC(O)CNCc2ccc(F)cc2)cc1 (stereo not drawn) | -14.2
17 | COC(=O)C1=CN(Cc2ccc(OC)c(OC)c2)C=C(C(=O)OC)C1c1ccc(F)cc1 | 4.21
18 | COc1cc(CN2CCN(c3ccccc3F)CC2)cc(OC)c1O | 2.78
19 | OC(CNCCc1ccc(Cl)cc1)COc1cc(Cl)ccc1Cl (stereo not drawn) | 2.52
20 | O=C(CSc1nnc(-c2cccnc2)n1Cc1ccco1)NCc1ccc2c(c1)OCO2 | -20.4
21 | Brc1ccc(-c2cnco2)cc1 | 9.53
22 | CCOC(=O)C1(CCc2ccccc2)CCN(Cc2ccc3c(c2)OCCO3)CC1 | -91.4
23 | Clc1ccc(Oc2nc(N3CCOCC3)nc(N3CCOCC3)n2)c(C2CCCCC2)c1 | 10.6

Row | Compound | hERG current change (%, negative = inhibition) at 1uM [%]
24 | Cc1ccc(NC(=O)C(C)Sc2nnc(-c3cccnc3)o2)cc1 (stereo not drawn) | 14
25 | COc1ccccc1NC(=O)CN1CCN(CC(=O)Nc2ccc3c(c2)OCO3)CC1 | -67.3
26 | COc1ccc(-[n+]2c(-c3ccccc3)cc(-c3ccc(C)cc3)cc2-c2ccccc2)cc1.[O-][Cl+3]([O-])([O-])[O-] | -52
27 | COc1ccc2[nH]c(C(=O)NCCc3ccccc3)cc2c1 | 17.2
28 | O=C(Cn1c(=O)oc2ccccc21)Nc1ccc(Br)cc1 | 12.5
29 | C=CCn1c(SCC(=O)C(C)(C)C)nnc1-c1cccs1 | -9.56
30 | O=C(Nc1ccccc1)c1ccc[n+](Cc2ccc([N+](=O)[O-])cc2)c1.[Br-] | 5.28
31 | Cc1occc1-c1nnc(SCC(=O)NC2CCCC2)n1C | 13.5
32 | Cc1nc(Nc2ccccc2)[nH]c(=O)c1CCC(C)C | 1.92
33 | Cc1nnsc1C(=O)N1CCN(c2ccc(C#N)cn2)CC1 | 3.48
34 | COc1cccc(Nc2nc(Nc3ccc(Cl)c(C(=O)O)c3)nc(C)c2[N+](=O)[O-])c1 | 9.52
35 | Clc1ccccc1CSc1nnc(-c2cccnc2)n1Cc1ccco1 | -14.2
36 | O=C(Nc1ccnn1C1CCN(C/C=C/c2ccc(F)cc2)CC1)C1CCCC1 | -79.3
37 | CN1C(=O)C(Cc2cccs2)C(=O)N(C)C1=O | 15.2
38 | N=c1n(CCOc2ccccc2)c2ccccc2n1CCN1CCOCC1 | -10
39 | Oc1c(C=Nc2ccccc2)sc2ccccc12 | 12.4
40 | CCOc1ccc(S(=O)(=O)Nc2cccc(OC)c2)cc1 | -5.91
41 | CCOC(=O)c1c(CSc2ccsc2)n(C)c2cc(Br)c(O)c(CN(C)C)c12.Cl | -88.5
42 | CCCn1c(N)c(N(CCOC)C(=O)c2ccc(F)cc2)c(=O)[nH]c1=O | 12.9
43 | CC(=O)Nc1ccc(SC[C@H](c2ccccc2)N2CCN(CCc3ccccc3)CCC2=O)cc1 | -56
44 | OCC1(CCc2ccccc2)CCN(Cc2ccc3nsnc3c2)CC1 | -69.1
45 | COc1ccc(CN2CCCC(CNC(=O)c3ccc(F)cc3)C2)cc1OC (stereo not drawn) | -54.3
46 | Cl.N=c1n(CCN2CCCCC2)c2ccccc2n1CC(O)c1ccco1 (stereo not drawn) | -4.15

Row | Compound | hERG current change (%, negative = inhibition) at 1uM [%]
47 | CCN(CC)S(=O)(=O)c1ccc(Cl)c(NC(=O)CSc2nnc(-c3cccs3)o2)c1 | 5.51
48 | CCC1CCCN1Cn1cnc2c([nH]c3ccc(Cl)cc32)c1=O (stereo not drawn) | -70.9
49 | CCN(CC(=O)Nc1ccc(NC(C)=O)cc1)C(=O)COc1ccc(C(=O)c2ccccc2)cc1 | 10.3
50 | COc1ccc(NC(=S)N2CCC(c3nc4ccc(Cl)cc4[nH]3)CC2)c(OC)c1 | 1.15
51 | CSCc1nnc2n1-c1ccc(Cl)cc1C(c1ccccc1)=NC2 | 4.89
52 | CCn1c(SCC(=O)Nc2nc(C)c(C)s2)nnc1-c1ccco1 | -11.2
53 | CC1CN(C)C(C)C/C1=N\Oc1ccc([N+](=O)[O-])cc1.Cl (stereo not drawn) | -84.5
54 | Cc1cccc(C)c1NC(=O)CNC(=O)c1ccc(N2CCCC2)c([N+](=O)[O-])c1 | -2.53
55 | COc1ccc(/C=C(\NC(=O)c2ccc([N+](=O)[O-])cc2)C(=O)NCCCN2CCOCC2)cc1 | -41
56 | O=C(C1CC(=O)N(c2ccccc2)C1)N1CCN(c2ccc(F)cc2)CC1 (stereo not drawn) | -8.63
57 | Cc1ccc(CN(c2ccc(C(=O)NCc3cccnc3)cc2)S(C)(=O)=O)cc1 | 1.51
58 | COc1ccc(CCNC(=O)C2(C)CCC(=O)N2Cc2ccc(F)cc2Cl)cc1OC (stereo not drawn) | 16.2
59 | Cc1ccccc1C(=O)NC1CCN(C(=O)N2CCOCC2)CC1 | 12.6
60 | Cc1cc(C(C)(C)C)ccc1OCCOCCN1CCCC1 | -0.816
61 | COCC(=O)N1CCC(n2nccc2NC(=O)c2ccccc2OC)CC1 | 14.1
62 | COC(=O)c1[nH]c2ccccc2c1NC(=O)C(C)N1CCOCC1 (stereo not drawn) | 9.91
63 | Cl.OC(COCc1ccc(Cl)cc1)CN1CCc2ccccc2C1 (stereo not drawn) | -27.3
64 | COc1nc(N(C)S(=O)(=O)c2ccc(C)cc2)nc(C)c1Br | 16.5
65 | CCN(CC(=O)NCc1ccc(F)cc1)C(=O)CN1CCN(c2ccc(OC)cc2)CC1.O=C(O)C(=O)O | -21.1
66 | CCOC(=O)c1c(NC(=O)c2ccccc2C(=O)O)sc2c1CCCC2 | 16.3
67 | O=C(O)C(=O)O.O=[N+]([O-])c1ccc(S(=O)(=O)N2CCN(Cc3ccco3)CC2)cc1 | 18.9
68 | C=CCn1c(SCC(=O)Nc2ccc(N3CCOCC3)cc2)nnc1-c1ccco1 | 8.51
69 | S=C1NNC2(NN1)C1CC3CC(C1)CC2C3 | 12.4

Row | Compound | hERG current change (%, negative = inhibition) at 1uM [%]
70 | O=C(O)C(=O)O.O=[N+]([O-])c1ccc(OCCN2CCCCCC2)cc1 | -74.5
71 | Cc1c(C(=O)OCC(=O)N2c3ccccc3CC2C)oc2ccccc12 (stereo not drawn) | 14.6
72 | CCOC(=O)C1(Cc2ccccc2)CCN(Cc2cccc3nccnc23)CC1 | -10.3
73 | Cc1c(C(=O)OCC(=O)Nc2ccc(C(N)=O)cc2)cccc1[N+](=O)[O-] | 11
74 | CC(C)Cc1cc(CN2CCCC(CO)(Cc3cccc(Cl)c3)C2)[nH]n1 (stereo not drawn) | -14.7
75 | CCc1nn(CC(=O)NCCCN2CCOCC2)c(=O)c2cc3sccc3n12 | 15.6
76 | COc1ccc(CCn2c(=N)c(S(=O)(=O)c3ccccc3)cc3c(=O)n4ccccc4nc32)cc1 | 10.8
77 | CC1CCCN(CCCOc2ccc([N+](=O)[O-])cc2)C1.O=C(O)C(=O)O (stereo not drawn) | -77.4
78 | CC(C)C[C@@H](C(=O)NC1CCN(Cc2ccccc2)CC1)N1C(=O)N2CCc3c([nH]c4ccccc34)[C@@]2(C)C1=O | -12.1
79 | COc1ccc(C(=O)C2CCCN(Cc3cc(Cl)ccc3O)C2)c(OC)c1 (stereo not drawn) | 12.6
80 | COC(=O)c1ccccc1NC(=O)CN1CCCCC1 | 32.9
81 | Brc1ccc(Oc2nnnn2-c2ccccc2)cc1 | 11
82 | CCN(C(=O)CSc1nc2ccccc2c(=O)n1Cc1ccc(C)cc1)C1CCS(=O)(=O)C1 (stereo not drawn) | -71.4
83 | O=P(O)(CCc1ccccc1)C(O)c1ccccc1 (stereo not drawn) | 5.09
84 | Cc1ccc(NC(=O)Cc2ccc([N+](=O)[O-])cc2)c(Br)c1 | 5.32
85 | CC(Nc1nc(N2CCN(S(C)(=O)=O)CC2)nc2ccccc12)c1ccccc1 (stereo not drawn) | -14
86 | C/C(Cn1nc([N+](=O)[O-])cc1C)=N\NC(=O)COc1c(Cl)cc(Cl)cc1Cl | -23.8
87 | CCc1ccc(CN(C)C(=O)c2cc(COc3cccc(C(F)(F)F)c3)on2)nc1 | 6.84
88 | Cc1ccccc1S(=O)(=O)N1[C@@H](c2ccc(F)cc2)C(C(=O)O)=CC[C@H]1c1ccc(Cl)cc1 | 8.27
89 | OC(CN1CCN(c2ncc(C(F)(F)F)cc2Cl)CC1)c1ccccc1 (stereo not drawn) | 1.4
90 | COC(=O)c1ccc(Nc2cc(C)nc3ccc(C)cc23)cc1.Cl | -9.09

Reference: paper PMC4336329 (PLoS ONE, 2015)
